Reference: the supplement of paper PMC12632987

T1: USP38, Q8NB14
T1 chain: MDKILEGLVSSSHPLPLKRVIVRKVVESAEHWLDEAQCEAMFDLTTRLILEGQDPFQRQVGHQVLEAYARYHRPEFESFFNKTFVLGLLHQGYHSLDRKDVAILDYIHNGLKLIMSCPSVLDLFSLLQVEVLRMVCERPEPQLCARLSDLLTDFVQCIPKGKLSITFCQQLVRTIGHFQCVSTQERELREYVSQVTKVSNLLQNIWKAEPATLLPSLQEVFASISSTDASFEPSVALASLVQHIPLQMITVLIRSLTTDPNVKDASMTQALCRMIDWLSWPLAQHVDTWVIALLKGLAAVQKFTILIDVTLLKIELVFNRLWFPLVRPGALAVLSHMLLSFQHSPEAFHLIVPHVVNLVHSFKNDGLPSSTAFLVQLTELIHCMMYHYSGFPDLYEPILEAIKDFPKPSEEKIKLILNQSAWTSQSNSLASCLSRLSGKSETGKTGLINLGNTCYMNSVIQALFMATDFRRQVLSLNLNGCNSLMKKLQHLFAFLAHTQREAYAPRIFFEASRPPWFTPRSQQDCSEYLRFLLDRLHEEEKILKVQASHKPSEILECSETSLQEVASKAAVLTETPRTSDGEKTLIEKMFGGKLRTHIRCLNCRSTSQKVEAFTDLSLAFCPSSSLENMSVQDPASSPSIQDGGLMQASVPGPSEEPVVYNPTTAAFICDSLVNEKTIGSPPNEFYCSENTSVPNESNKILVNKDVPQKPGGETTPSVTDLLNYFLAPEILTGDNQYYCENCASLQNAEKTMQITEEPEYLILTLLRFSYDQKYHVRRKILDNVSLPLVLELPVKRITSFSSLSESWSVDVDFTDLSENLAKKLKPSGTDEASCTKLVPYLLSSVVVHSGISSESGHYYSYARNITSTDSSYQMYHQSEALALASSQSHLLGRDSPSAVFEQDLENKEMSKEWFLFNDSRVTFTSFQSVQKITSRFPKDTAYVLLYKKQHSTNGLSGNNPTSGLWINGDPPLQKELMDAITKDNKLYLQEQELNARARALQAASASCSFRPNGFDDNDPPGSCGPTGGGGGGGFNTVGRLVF

B1: usp_38_diff_out_1_162_41 (protein)
chain: DIEKVLEQAQKALEEAEKLLKEAEKALKEGDLEEAEKYIRKAWDKLGQLAQLLREARRLLRELSPEERKKYREQLDKLEAKADELIDRLVKLEKEVFLKK
B2: usp_38_diff_out_1_153_23 (protein)
chain: MKEEELRKRLEEIKKKAEELKKEAEALLKSGNATREKVDALADKLGALAVELRELKALAAQDPEVYKALKPLFKETEKALNEAVDALNEAARQVFLKEAE
B3: usp_38_diff_out_1_162_37 (protein)
chain: RAEELLERLREHTERLRRLVEEAKRRLDTLSAEELRAMADELADAIAETDELIREARRLMVDLDPERREEARRAIEEARRAADEAVEVYEQLVLRSIELE
B4: usp_38_diff_out_1_147_14 (protein)
chain: SAADEADAAAQAEIDERLRRFARESLDDFEANRDRYSPDRATVALGGLITTAIELGDRELLLRAAALLLKDPAVRAAVLARLDPAARAAFEEAEAEVRAA
B5: usp_38_diff_out_1_162_43 (protein)
chain: DVEKVLEQAKELLEKAEKKIKEAEKALKEGKLEEAEKYLDEAWELLGQLAKLLREARRLRRELDPERQAEVTKKLKELNEKANKLIDKLTKLEEEVFLKK
B6: usp_38_diff_out_1_153_21 (protein)
chain: SELEELKKELEEILEEAKKLKEEIEKLIKEGKMTLEKVDKLADELGRLSKRFREIRSKAAENPEYYEKLKELFKETEEELNKAVDALNEAGRLVFLKEAE
B7: usp_38_diff_out_1_153_25 (protein)
chain: SELEELKKKVEEIKKEAEKLKKEAEELIKSGEATREKVEELADKLGKLSVELREIRSKAAESGEYYKELKPLFKEAEEALNEAVDALEKAAREVFLKEAE
B8: usp_38_diff_out_1_153_27 (protein)
chain: SELEELKKKIEEITKEAEKLKKEAEKLIKDGTATREKVDELADKLGKLAVELREIRSKAAESGEYYKKLKPLFKKAEKALNEAVDALNKAATLVFEKEAE
B9: usp_38_diff_out_1_153_32 (protein)
chain: SELEELKKKVEEITKKAKELKKEAEKLIADGTATLEKVDALADELGALAVELREIRSKAAESGDYYKKLKPLFDEANAALNEAVDALNRAGTLVFEREAE
B10: usp_38_diff_out_1_153_20 (protein)
chain: SRLEELRKELEEILEEAKRLRDEIERLIAEGRMTRELVDRYADRLGELAARFREIRAELADDPEAYKELRPLLKETQAALDAAVDALERAGRLVFLREAE
B11: usp_38_diff_out_1_153_35 (protein)
chain: SELDKLKAELADITAKANALKKEIEAAIKAGTMTREKVDAAWDELGALAKRLAEIRSKAAENPELYPKLKADIDAANAALDAAIDALNEAATKVFLKEAE
B12: usp_38_diff_out_1_153_19 (protein)
chain: SELEELKKELEKIKEEAKKLKEEIEKLIKEGKMTREKVDEYADKLGELAKRFREIRSKLAQNPEAYKELKELLKETEKELNEAVDALNEAGRLVFLKEAE
B13: usp_38_diff_out_1_153_18 (protein)
chain: SRLDELRARLERILAEARELKAEIKALIEAGTMTREKVEEYADRLAALAAEFREIRAEAAEDPAAYAALRPLFRETQAALDEAVDALEEAGRLVFEREAE
B14: usp_38_diff_out_1_147_15 (protein)
chain: SPADEADAEAEAEARERLREFARESLDELEANRDRLSLDRRVTQAGGLFTIAVELGDRELLLRVAALLLEDPEALAAVRARLSPEERAALEAAVAEVRAA
B15: usp_38_diff_out_1_153_29 (protein)
chain: SELEELKARVEKITKEAEALKKEAEKLIADGTATREKVDALADKLGALAVELREIKSKAAESGEYYKKLKPLFDKAEAALNEAVDALNRAATLVFEREAA
B16: usp_38_diff_out_1_162_40 (protein)
chain: ELEEVLREAREAIERARELLERAKEALEEGRLEEAERLLDEAADELGRAARLLREARRLLRELPPEEREKYREELEKLERELRELIDEYTELAREVFLRR
B17: usp_38_diff_out_1_153_26 (protein)
chain: SELEKLEKEIKKITEEAKKLKEEAEKLIEDGTATREKVDELADRLGKLAVELREIRSKAAESGDYYKKLKPLFEEAEKALNEAVDALNKAGTLVFEKEAE
B18: usp_38_diff_out_1_153_31 (protein)
chain: SELEELRERIERLTREARELEREARELIESGEATREKVDELADRLGRLAVELRELRSKAAESGEYYKELKPLFEEAEEALNRAVDALNEAGRLVFEREAE
B19: usp_38_diff_out_1_153_16 (protein)
chain: SELEKMKEELEKILEEAKKLKEEIEKLIKEGKMTREKVDKYADELAELAKRFRELRSKAAENPEYYKELKELFKETLKALNEAVDALTKAAEQVFLKEAE
B20: usp_38_diff_out_1_153_36 (protein)
chain: SELDELKARLDAITAEANALKAEINAAIEAGTMTREQVDAAWDRLGALAKELAEIRAKAAEKPELYPQLKPAIDAATAALNAAIDALNEAARLVFLREAE
B21: usp_38_diff_out_1_162_39 (protein)
chain: RLEELLEEARRAIEEARRLLEEAERAFKAGDLEEARRLLDRAADALGRAAQLLREARRLMRDLPPEEREKVREELDRLEEELDRLIDRYTELATRVFLAE
B22: usp_38_diff_out_1_153_24 (protein)
chain: VKLEELKKRVEEITKRAKELKKEAEELLKSGNATREEVDRLADELGRLAVELRELRSIAAEDEEVYKALKPLFKEANEALDEAVDALNEAGRRVFLKEAE
B23: usp_38_diff_out_1_153_22 (protein)
chain: MKEEELEKKVEEIKKKAKELLKEAKKLLESGKATREEVDKLADELGKLAVELRELRSEAAEDEEVYKKLKEKFKEAEKALNEAVDALNEAARRVFLKEAE
B24: usp_38_diff_out_1_147_13 (protein)
chain: SAADEADREAEAEAREKLRRFAWESLEELEKNRDKLSLDRLTIGAGGLLVVALELGDEELLLRVAALLLEDPEVLARVRARLSPEERARLEAAVARVRAA
B25: usp_38_diff_out_1_153_28 (protein)
chain: SKLEELKKRVEEITKEAKELKKEAEKLIKSGKATLEKVEELADKLGKLSVELREIRSEAAEDEEYYKELKPLFKEAEKALNEAVDALEKAGRLVFEKMAE
B26: usp_38_diff_out_1_153_17 (protein)
chain: SRLEELKKRLEEILEEAKRLKEEIERLIAEGTMTREKVDEYADRLGKLAVEFREIRAEAAEDPEIYKELKELFKETEKALNEAVDALERAGRLVFLREAE
B27: usp_38_diff_out_1_153_34 (protein)
chain: SRLEELRKRVEEITKRAKELKKRAEELIESGEATLEKVDELADELGRLAVELREVRSEAAEDGDYYRELKPLFDEAEKALNEAVDALNEAGRLVFLKEAE
B28: usp_38_diff_out_1_153_30 (protein)
chain: SELEELEKEIKKITEEAKKLKKEAEELIKSGKATREKVDKLADELGKLAVRLREIRSKAAESGDYYKKLKPLFKEAEKALNEAVDALEKAGRLVFEKEAE
B29: usp_38_diff_out_1_162_42 (protein)
chain: KLEELLEQAKRALAEAEELLERAEEALAAGRLEEARRYLDRAWDALGRLAQLLREARRLLRELSPEEREKARKQLKELEARADELIDRLVELEREVFLRE
B30: usp_38_diff_out_1_162_38 (protein)
chain: ELEELLKEAEEAIERARELLERAEEAFAAGDLETAERLLREAADELGRAAQLLREARRLLRELPPEEREKYRERLEELERELDELIDRYTALATEVFLAR
B31: usp_38_diff_out_1_153_33 (protein)
chain: SKLEELKARVEALTAEAKALEKEAKALIESGKATREKVDALADRLGALAVELRELRSEAAESGEYYKELKPLFDEANAALDAAVDALEKLGRLVFEKEAE
B32: usp_38_diff_out_1_101_9 (protein)
chain: MEAELAAAKAAFDAAAAALLKAAEDALAKIKAEGTPEQAAEMERHLAAIKSFIADSRKTLEEIAEQDKEAAIEFANAATTVLNILTAEVKEETARLLAKA

Target: T1, USP38, Q8NB14
Assay: median log2 fold change of GCK-ALFA target abundance (FLAG IP / Myc IP barcode read proportion) (log2 ratio); each designed protein is fused to an ALFA-tag nanobody in HEK293 cells to bring the named protein to FLAG-tagged glucokinase (GCK); Myc marks an untargeted standard; higher = target protein stabilised (more abundant)
Conditions: target protein: 3xFLAG-MCP-GCK-ALFA reporter; HEK293 landing pad (RPLP)
Outline: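 Sequencing of reverse-transcribed, amplified circular RNA barcodes from anti-FLAG and anti-Myc immunoprecipitates provided the readout for an ALFA-nanobody-fused binder library recombined into HEK293 landing-pad cells. Those cells were induced with 2 μg mL^−1 doxycycline, transfected with a plasmid expressing a FLAG-tagged target and a Myc-tagged standard, and lysed after 48 h. Target abundance is the per-binder median log2 ratio of FLAG to Myc barcode read proportions. Only barcodes at a proportion of ≥10^−7 in both replicates and binders with ≥3 barcodes per replicate were kept, with a 10^−6 pseudocount added before the two replicates were pooled.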

| Binder | median log2 fold change |
| --- | --- |
| B1 | -0.214 |
| B2 | 0.0874 |
| B3 | 0.216 |
| B4 | 0.247 |
| B5 | -1.34 |
| B6 | 0.358 |
| B7 | -0.027 |
| B8 | 0.0209 |
| B9 | -0.165 |
| B10 | -0.0906 |
| B11 | 0.136 |
| B12 | -0.00147 |
| B13 | 0.0475 |
| B14 | 0.0346 |
| B15 | -0.161 |
| B16 | -0.209 |

| Binder | median log2 fold change |
| --- | --- |
| B17 | 0.457 |
| B18 | 0.15 |
| B19 | -0.51 |
| B20 | 0.22 |
| B21 | 0.185 |
| B22 | 0.085 |
| B23 | 0.146 |
| B24 | -1.17 |
| B25 | -0.31 |
| B26 | -0.168 |
| B27 | 0.122 |
| B28 | -0.0674 |
| B29 | -0.0981 |
| B30 | 0.219 |
| B31 | 0.179 |
| B32 | -0.957 |
